The OligoGym collection

What follows are sequences tested against PEX11G (assay: pooled miR-30 sensor sort-seq; sequence = guide strand). Conditions: shRNA.
Further: reference of the scale not given here.

Sequence	sensor-assay potency score (higher = more potent)
TAGTGTAGACAAACATGGCCAG	-0.684
TGGACACCACCAACAGACGTGT	-1.09
AACCAGAACTCCACCAACCAGC	-1.17
TTTCAGCAGCATCCACAGGGAC	-0.746

Each sequence was assayed against PFKFB4 in the same assay as above. Conditions: shRNA.

Sequence	sensor-assay potency score (higher = more potent)
TTGATATAGGACAGGTCCCTAT	-1.32
TTTGTAGGTCTTGACCACGTCC	-0.178
TTTCACACTTCACAAAGCCAAC	-1.28
TTAAAGATGGTCGCTCTCCGTT	-0.54
TATCGAGTCAGCTTCTTGGAGA	-0.636
TTTTGGTCACTGATGAACTGGG	-0.438
TCAAGTGACTCTTAGCAGCAGG	-0.462
TAGGTCTTGACCACGTCCCGGC	-0.311
TTTCCTTTCACATTGTAGGGTT	0.667
TAGACTCTTGGCAAACTCCCTG	0.333
TCATCTAGCGACTCGTAGGAGT	-0.615
TTCACTGTGAGAGCAGGCCTGA	-0.707

What follows are sequences tested against PGBD3 in the same assay as above. Conditions: shRNA.

Sequence	sensor-assay potency score (higher = more potent)
TTCATCAGGAGAGTCATCTTTA	0.38
TTTCTTTAAAGCTACATCTGAT	-0.534
TTTGGAACAAATTTCATGCATC	-0.293
TACGCTTCTGAGGTCTTCCTTT	-0.455
TTCATTTGGAACAAATTTCATG	-0.714
TAAACGTAGATGGAACTTCATC	-1.36
TTTGGTGGTGCTGTAACTCTAC	0.653
TAAAGCTACATCTGATTCCAGT	-0.329
TGCATTGTCAGCAACATGCAAA	-1.12
TTTTCTTTAAAGCTACATCTGA	-0.486
AACTTTGTCAATGTGATCCTTT	0.355
TTGTGTTCTTATGACATTCAGC	-0.605

Each sequence was assayed against PGD in the same assay as above. Conditions: shRNA.

Sequence	sensor-assay potency score (higher = more potent)
TTTCTTATCACCATCAAACTGG	-0.51
TCAACTTTGGAGACAGTCCTAT	-0.343
TAGGAATACACTTCTAATGATG	-1.08
TTGAGGTCTCGGCACCGTCTTG	-1.68
TTGAGCGTAAGAGATGATCTTG	0.0723
TGACTTAAAGAAGTCGTCCAGT	-0.436
TTGGTGTGGATAAACTGCCCTG	-0.35
TTCAGAGATGATAAGCACCGAG	-0.0452
TAGGAGGTTCTGAAGTTCCGGG	-0.239
TTTCCTAGGAATACACTTCTAA	0.166
